Experimental data taken from PubChem BioAssay (Tox21).
Several values for one entry are separate records, joined by “and”; a condition that tells them apart may be missing. Equal entries are not always repeated. Records with an inconclusive call do not appear. Some structures have more than one record in an assay (separate samples or runs), and their calls can disagree. Activity calls are given as the source filed them. Calls follow the shape of the dose curve; as a rule, active = well fitted cell-killing curve with a large enough effect in the repeat runs; inconclusive = weak or mixed curves, or effect the other way; inactive = no such curve, though single readings can be large or run the other way.

assay: qHTS assay to identify small molecule antagonists of the glucocorticoid receptor (GR) signaling pathway - cell viability counter screen (AID 720693); conditions: GR-bla HeLa viability, CellTiter-Glo luminescence, 18 h, with 5 nM dexamethasone present; series mostly up to 58.5 µM; viability change, negative = cytotoxic: at the top concentration; also: nearly all actives have a fitted effect of over 55% in size
% is scaled to controls: 0 for no effect and ±100 for the full control effect.

Compound | viability change, negative = cytotoxic | outcome
CCCCNC(=O)NCCCC | 16% (inactive) | 
CCCN(CCC)CCc1cccc2c1CC(=O)N2 | 1.61% (inactive) | 
CC(=O)CC(C)C | -0.403% (inactive) | 
CCSC(=O)N(CC(C)C)CC(C)C | 10.7% (inactive) | 
N=C(N)c1ccc2cc(OC(=O)c3ccc(N=C(N)N)cc3)ccc2c1 | 0.177% (inactive) | 
O=C1CC2CC1C1CCCC21 (stereo not drawn) | 1.97% (inactive) | 
O=c1n(CCO)c(=O)n(CCO)c(=O)n1CCO |  | inactive
O=C(O)CN(CCOCCOCCN(CC(=O)O)CC(=O)O)CC(=O)O | 2.2% (inactive) | 
CCN1CCC[C@H]1CNC(=O)c1cc(S(N)(=O)=O)ccc1OC | 5.73% (inactive) | 
COCCc1ccc(OCC(O)CNC(C)C)cc1 (stereo not drawn) |  | inactive
CC(=O)OCC(CCn1cnc2cnc(N)nc21)COC(C)=O | 0.385% (inactive) | 
CCn1ccnc1CC1COc2ccccc2O1 (stereo not drawn) | 2.53% (inactive) | 
CC1(C)CO[C@@H](CC(=O)O)CN1 | 3.36% (inactive) | 
CC(C)(CC(=O)O)C(=O)O | -3.57% (inactive) | 
CCCCC/C=C\CCC=O | -1.04% (inactive) | 
O=C1CCCN1C1CCCCC1 | 16.2% (inactive) | 
CC(C)(c1ccc(O)cc1)c1ccc(O)cc1 | -2.43% (inactive) | 
C=C(C)C(=O)OCCCCCCCC(C)C | 19.3% [at 78.9 µM] (inactive) | 
ClC(Cl)(Br)Br | -2.39% (inactive) | 
COC(=O)c1cc(C(=O)OC)cc(S(=O)(=O)O)c1 | 28.2% (inactive) | 

Compound | viability change, negative = cytotoxic | outcome
CC/C=C\CCOC(C)=O | -2.09% (inactive) | 
CC(=O)OCC(=O)[C@@]1(O)CC[C@H]2[C@@H]3CCC4=CC(=O)CC[C@]4(C)[C@H]3C(=O)C[C@@]21C | 7.5% (inactive) | 
N[C@H]1CN(c2c(F)cc3c(=O)c(C(=O)O)cn(C4C[C@H]4F)c3c2Cl)CC12CC2 (stereo partly drawn) | 2.79% (inactive) | 
C[C@H]1C[C@@H](O)CC(C)(C)C1 | 1.45% (inactive) | 
CC(=O)N(CC(O)CO)c1c(I)c(C(=O)NCCO)c(I)c(C(=O)NCC(O)CO)c1I (stereo not drawn) | 1.53% (inactive) | 
O=C(CCCN1CCC(O)(c2cccc(C(F)(F)F)c2)CC1)c1ccc(F)cc1 | -21.4% (inactive) | 
CC(C)(O)C(=O)c1ccccc1 | -0.201% (inactive) | 
OC(CCN1CCCCC1)(c1ccccc1)C1CC2C=CC1C2 (stereo not drawn) | -5.18% (inactive) | 
CC(=O)Nc1ccc(S(N)(=O)=O)cc1 | -6.25% (inactive) | 
C[N+](C)(C)CCCCCC[N+](C)(C)C | 8.73% (inactive) | 
O=C(O)COc1nn(Cc2ccccc2)c2ccccc12 | 8.41% (inactive) | 
CCCCOCCOCCOCc1cc2c(cc1CCC)OCO2 |  | inactive
CC1(C)C(O)C(C)(C)C1O (stereo not drawn) | 8.93% (inactive) | 
NC(=O)COCCN1CCN(C(c2ccccc2)c2ccc(Cl)cc2)CC1 (stereo not drawn) | -5.9% (inactive) | 
COc1ccc2c(c1)c(CC(=O)OCC(=O)O)c(C)n2C(=O)c1ccc(Cl)cc1 | -1.2% (inactive) | 
CCN(Cc1ccncc1)C(=O)C(CO)c1ccccc1 (stereo not drawn) | 2.39% (inactive) | 
CCc1nccnc1CC | 7.16% [at 27 µM] (inactive) | 
OC1CCCCC1c1ccccc1 (stereo not drawn) | 9.06% (inactive) | 
O=S(O)CO |  | inactive

assay: qHTS assay for identifying genotoxic compounds that show differential cytotoxicity against isogenic chicken DT40 cell lines with known DNA damage response pathways - wild type cell line (AID 743012); conditions: DT40 wild type chicken cells viability, CellTiter-Glo, 40 h; series mostly up to 68.4 µM; activity change, negative = cytotoxicity: at the top concentration; also: nearly all actives have a fitted effect of over 60% in size; also: potency is read from the fitted curve at half-maximal effect
In short: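 Cells (DT40 wild type, 300/well) are treated with DMSO-dissolved compounds after a ~0.5 h pre-incubation and kept 40 h at 37 C/5% CO2. Viability is then measured by CellTiter-Glo luminescence following 30 min at room temperature.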

Compound | activity change, negative = cytotoxicity | Potency
CCCCNC(=O)NCCCC | -5.18% (inactive) | 
CCCN(CCC)CCc1cccc2c1CC(=O)N2 | -1.15% (inactive) | 
CC(=O)CC(C)C | 18.4% (inactive) | 
CCSC(=O)N(CC(C)C)CC(C)C | -1.6% (inactive) | 
N=C(N)c1ccc2cc(OC(=O)c3ccc(N=C(N)N)cc3)ccc2c1 | 10.8% (inactive) | 
O=C1CC2CC1C1CCCC21 (stereo not drawn) | 3.12% (inactive) | 
O=c1n(CCO)c(=O)n(CCO)c(=O)n1CCO | -11% [at 95 µM] (inactive) | 
O=C(O)CN(CCOCCOCCN(CC(=O)O)CC(=O)O)CC(=O)O | 4.12% (inactive) | 
CCN1CCC[C@H]1CNC(=O)c1cc(S(N)(=O)=O)ccc1OC | 2.82% (inactive) | 
COCCc1ccc(OCC(O)CNC(C)C)cc1 (stereo not drawn) |  | inactive and 21.1 µM (active)
CC(=O)OCC(CCn1cnc2cnc(N)nc21)COC(C)=O | 11% (inactive) | 
CCn1ccnc1CC1COc2ccccc2O1 (stereo not drawn) | -2.7% (inactive) | 
CC1(C)CO[C@@H](CC(=O)O)CN1 | 2.16% (inactive) | 
CC(C)(CC(=O)O)C(=O)O | -0.569% (inactive) | 
CCCCC/C=C\CCC=O | -4.54% (inactive) | 
O=C1CCCN1C1CCCCC1 | -9.09% (inactive) | 
CC(C)(c1ccc(O)cc1)c1ccc(O)cc1 |  | 27.3 µM (active)
C=C(C)C(=O)OCCCCCCCC(C)C | -4.19% [at 95 µM] (inactive) | 
ClC(Cl)(Br)Br | -1.16% (inactive) | 
COC(=O)c1cc(C(=O)OC)cc(S(=O)(=O)O)c1 | -1.98% (inactive) | 

Compound | activity change, negative = cytotoxicity | Potency
CC/C=C\CCOC(C)=O | 11% (inactive) | 
CC(=O)OCC(=O)[C@@]1(O)CC[C@H]2[C@@H]3CCC4=CC(=O)CC[C@]4(C)[C@H]3C(=O)C[C@@]21C | -0.0134% (inactive) | 
N[C@H]1CN(c2c(F)cc3c(=O)c(C(=O)O)cn(C4C[C@H]4F)c3c2Cl)CC12CC2 (stereo partly drawn) | 7.9% (inactive) | 
C[C@H]1C[C@@H](O)CC(C)(C)C1 | 2.81% (inactive) | 
CC(=O)N(CC(O)CO)c1c(I)c(C(=O)NCCO)c(I)c(C(=O)NCC(O)CO)c1I (stereo not drawn) | 0.85% (inactive) | 
O=C(CCCN1CCC(O)(c2cccc(C(F)(F)F)c2)CC1)c1ccc(F)cc1 |  | 10.6 µM (active)
CC(C)(O)C(=O)c1ccccc1 | 34.1% (inactive) | 
OC(CCN1CCCCC1)(c1ccccc1)C1CC2C=CC1C2 (stereo not drawn) |  | 7.5 µM (active) and 9.44 µM (active)
CC(=O)Nc1ccc(S(N)(=O)=O)cc1 | 9.36% (inactive) | 
C[N+](C)(C)CCCCCC[N+](C)(C)C | -0.308% (inactive) | 
O=C(O)COc1nn(Cc2ccccc2)c2ccccc12 | 19.8% (inactive) | 
CCCCOCCOCCOCc1cc2c(cc1CCC)OCO2 |  | 24.6 µM (active)
CC1(C)C(O)C(C)(C)C1O (stereo not drawn) | 13.9% (inactive) | 
NC(=O)COCCN1CCN(C(c2ccccc2)c2ccc(Cl)cc2)CC1 (stereo not drawn) |  | 33.5 µM (active)
COc1ccc2c(c1)c(CC(=O)OCC(=O)O)c(C)n2C(=O)c1ccc(Cl)cc1 | 7.26% (inactive) | 
CCN(Cc1ccncc1)C(=O)C(CO)c1ccccc1 (stereo not drawn) | 1.26% (inactive) | 
CCc1nccnc1CC | 16.6% [at 31.4 µM] (inactive) | 
OC1CCCCC1c1ccccc1 (stereo not drawn) | 4.06% (inactive) | 
O=S(O)CO | 5.6% (inactive) | 
